MEKK2mut PB1 HTS: signal of MEK5 binding to mutant human MEKK2 PB1 domain; bead flow cytometry, Alexa488-MEK5 binding to MEKK2 mutant; percent response, % at 10 µM; 0.35% of 290,000 active; AID 1530; in the data active = percent response above about 24%, passing the limit was not always enough
NRP1-CendR mod: NRP-1/CendR interaction modulation | 0.85% of 360,000 active | inhibition, % at 25 µM | O14786 | FAM-RPARPAR peptide binding to NRP-1, fluorescence polarization | AID 602438;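 active = inhibition or corrected inhibition above about 18%, plus a signal ratio from 0.5 to 1.5, limit read from the data, passing the limit was not always enough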
SKN-1 inh: blocks SKN-1 activity in C. elegans; C. elegans VP596 Pgst-4::GFP/RFP ratio, acrylamide-induced, 24 h; inhibition, % at 21.8 µM; 0.49% of 360,000 active;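 active = interference check ratio from 0.5 to 1.5 plus GFP to RFP signal ratio inhibition reaching or exceeding a fixed threshold, cut at about 30% in these data, passing the limit was not always enough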
MEKK2wt PB1 HTS: raises or lowers MEK5 binding to wildtype human MEKK2 PB1 domain. binding response (% of control), % at 10 µM. bead flow cytometry, Alexa488-MEK5 binding to MEKK2 WT; actives lie on both sides. Q9Y2U5. AID 1531. 1.1% of 290,000 active; in the data active = binding response below about 67% or above about 130%
MEKK3 PB1 HTS: modulators (inhibitors or enhancers) of MEK5 binding to human MEKK3 PB1 domain; Q99759; bead-based flow cytometry, Alexa488-MEK5 binding to MEKK3; actives lie on both sides; 0 = blocked by unlabeled MEK5, 100 = vehicle; AID 1529; binding response (% of control), % at 10 µM; 1.4% of 290,000 active;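 active = binding response more than 3 SD above or below the average of its plate-row segment, actives on both sides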;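 also: Alexa488 bead fluorescence after subtracting the streptavidin-only scavenger bead signal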
Target sequence (Q99759 whole entry, looked up, the tested form may be a part): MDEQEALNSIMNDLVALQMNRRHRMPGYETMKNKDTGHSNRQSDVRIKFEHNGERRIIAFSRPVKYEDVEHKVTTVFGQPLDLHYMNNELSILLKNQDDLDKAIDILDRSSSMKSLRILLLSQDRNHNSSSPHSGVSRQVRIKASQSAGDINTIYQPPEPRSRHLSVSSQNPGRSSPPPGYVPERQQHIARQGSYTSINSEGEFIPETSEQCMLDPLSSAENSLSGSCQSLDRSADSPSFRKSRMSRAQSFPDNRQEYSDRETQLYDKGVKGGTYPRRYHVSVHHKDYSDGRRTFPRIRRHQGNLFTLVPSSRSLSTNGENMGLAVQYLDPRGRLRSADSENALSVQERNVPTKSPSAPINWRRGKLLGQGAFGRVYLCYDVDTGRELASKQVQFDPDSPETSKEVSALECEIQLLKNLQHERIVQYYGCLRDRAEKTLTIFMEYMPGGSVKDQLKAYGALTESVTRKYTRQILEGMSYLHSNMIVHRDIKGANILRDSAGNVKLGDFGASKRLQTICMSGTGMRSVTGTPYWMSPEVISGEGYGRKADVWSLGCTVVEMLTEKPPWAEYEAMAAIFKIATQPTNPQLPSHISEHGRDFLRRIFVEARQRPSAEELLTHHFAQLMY
MEKK2wt confirm: raises or lowers MEK5 binding to wildtype human MEKK2, retest; shares compounds with MEKK3 PB1 HTS; bead flow cytometry, Alexa488-MEK5 binding to MEKK2 WT; actives lie on both sides; binding response (% of control), % at 10 µM; 2.4% of 5,900 active; in the data active = binding response below about 16% or above about 210%; inactive = in between
MEKK2mut-MEK5: signal of MEK5 binding to mutant human MEKK2, retest; shares compounds with MEKK3 PB1 HTS; bead flow cytometry, Alexa488-MEK5 binding to MEKK2 mutant; percent response, % at 10 µM; 2% of 5,900 active; AID 1893; in the data active = percent response mostly above about 71%, no sharp cut-off; inactive = mostly below about 38%;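 also: higher means compound restores mutant binding toward wildtype level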
MEKK3-MEK5 inh: confirmation of inhibitors of MEK5 binding to human MEKK3. shares compounds with MEKK3 PB1 HTS. bead flow cytometry, Alexa488-MEK5 binding to MEKK3; stronger effect = lower value. binding response (% of control), % at 10 µM. 1.8% of 5,900 active. AID 1894;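 active = binding response below 72% of control, or above a set upper limit, though filed actives all read lower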;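 also: 100% = DMSO only wells and 0% = binding blocked by excess unlabeled MEK5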
An asterisk follows results filed as active; / = no result given; ! = not confirmed by another sample; [ ] = remark or other dose. Rows were chosen to be rich in hits. Some 3.2% of all compounds tested hit in one or more screens of this group.

SMILES	MEKK2mut PB1 HTS	NRP1-CendR mod	SKN-1 inh	MEKK2wt PB1 HTS	MEKK3 PB1 HTS	MEKK2wt confirm	MEKK2mut-MEK5	MEKK3-MEK5 inh
CN(C)CCCN(C(=O)CCc1ccccc1)c1nc2ccc(F)cc2s1	5.0	-13.9	1.1	135.0	129.0*	144.0	26.0	106.0
COc1ccc(NS(=O)(=O)c2cccs2)cc1S(=O)(=O)N1CCCCC1	/	8.2	-9.5	/	/	/	/	/
CC(=O)c1c(C)[nH]c(C(=O)Nc2ccc(Cl)c(S(=O)(=O)N3CCOCC3)c2)c1C	12.0	-2.0	-4.1	99.0	103.0	/	/	/
CCn1cc(CN2CCCC(C(=O)Nc3cccc(-c4cc5ccccc5[nH]4)c3)C2)c(C)n1 (stereo not drawn)	21.0	4.1	-7.6	154.0*	107.0	176.0	39.0	104.0
Cc1ccc(NC(=O)COC(=O)c2c(-c3ccccc3)noc2C)c(C)c1	/	5.8	16.8	/	/	/	/	/
COc1cc(C2CC(=O)Oc3c(C(CCN4CCCC(C)C4)c4ccc(N(C)C)cc4)c(OC)cc(OC)c32)cc(OC)c1OC (stereo not drawn)	5.0	25.4*	7.1	154.0*	124.0	119.0	13.0	105.0
Cc1cccc(NC(=O)CN2CCN(C(=O)CN3C(=O)NC4(CC(C)CC(C)(C)C4)C3=O)CC2)c1C (stereo not drawn)	/	6.0	-15.0	/	/	/	/	/
CC(C)(C)c1ccc(S(=O)(=O)n2c(CN3CCOCC3)nc3ccccc32)cc1	6.0	-5.0	-11.8	120.0	125.0*	101.0	0.0	102.0
O=C(NNC(=O)c1ccc2ccccc2c1)c1cccc(Br)c1	/	4.5	7.4	/	/	/	/	/
COc1cc(/C=N/NC(=O)c2ccc(NC(=O)C3CC3)cc2)ccc1OC(C)=O	-5.0	26.9*	3.1	96.0	100.0	/	/	/
CCOc1ccc(CN2CCNC(=O)C2CC(=O)NCc2csc(C(C)C)n2)cc1 (stereo not drawn)	9.0	-2.7	-4.1	125.0	106.0	/	/	/
O=C1C(c2ccccc2)C2C=CC(C2)N1O (stereo not drawn)	/	-0.4	8.8	/	/	/	/	/
Cc1ccccc1NC(NC(=O)c1cccnc1)C(Cl)(Cl)Cl (stereo not drawn)	3.0	-7.1	-5.5	107.0	132.0*	101.0	-3.0	99.0
O=C(N/N=C\c1cn[nH]c1-c1ccc(Cl)cc1)c1cccs1	-30.0	10.9	10.8	60.0*[inhibitor]	71.0*[inhibitor]	108.0	13.0	108.0
Cc1ccc(S(=O)(=O)NCc2ccc3c(c2)cc(C)n3C)cc1	-15.0	-0.1	50.3	51.0*[inhibitor]	71.0*[inhibitor]	62.0	-9.0	82.0
Clc1ccc(C2=NCCN2)cc1	4.0	5.3	0.5	105.0	113.0	/	/	/
COc1ccc(-c2csc(C(C#N)=C(O)CSc3nccn3C)n2)cc1OC	/	-41.7	0.7	/	/	/	/	/
CNC(=O)NC(=O)CSc1ccc(NC(C)=O)cc1	8.0	4.4	13.4	125.0	128.0*	105.0	3.0	99.0
CCCCn1c(SCC(=O)Nc2nc(C)cs2)nnc1-c1cccnc1	-41.0	4.6	-16.1	1.0*[inhibitor]	1.0*[inhibitor]	110.0	14.0	107.0
O=C(CN1C(=O)C(=O)c2ccccc21)NC1CCCCC1	0.0	1.1	3.1	98.0	48.0*[inhibitor]	101.0	5.0	100.0
COC(=O)C1=C(C)N(Cc2ccccc2)C(=NCc2cccc(C(F)(F)F)c2)N[C@H]1c1cccc(F)c1	89.0*	-1.7	-17.9	208.0*	108.0	221.0*	64.0	108.0
CC(=O)c1cccc(N(C(=O)Cn2nnc3ccccc32)C(C(=O)NCc2ccccc2)c2ccccn2)c1 (stereo not drawn)	2.0	-2.4	0.5	105.0	130.0*	94.0	4.0	97.0
CCN1/C(=C/C=C/C=C/c2sc3ccccc3[n+]2CC)Sc2ccccc21	-8.0	/	/	15.0*[inhibitor]	18.0*[inhibitor]	40.0	-28.0	26.0*
COc1cc(CNCCCCO)ccc1OCc1ccccc1F	14.0	-71.5	12.7	137.0	103.0	/	/	/
CCCCOCCCNC(=O)C[C@@H]1C[C@@]2(C(=O)OC)CC(C)(C)CC=C2N(Cc2cccc3ccccc23)C1=O	/	2.5	-7.8	/	/	/	/	/
SMILES	MEKK2mut PB1 HTS	NRP1-CendR mod	SKN-1 inh	MEKK2wt PB1 HTS	MEKK3 PB1 HTS	MEKK2wt confirm	MEKK2mut-MEK5	MEKK3-MEK5 inh
O=C(Cn1nnc(-c2cccs2)n1)NCc1ccccc1	2.0	20.7	-5.6	97.0	102.0	/	/	/
Cc1csc(=O)n1CCC(=O)OCC(=O)c1ccc(Br)cc1	/	1.3	8.1	/	/	/	/	/
CSc1nc2ccccc2n1CC(=O)Nc1ccccc1	-2.0	8.6	3.8	97.0	92.0	/	/	/
O=C(c1ccc(OCCN2CCCCC2)cc1)c1c(-c2ccc(O)cc2)sc2cc(O)ccc12	28.0*	-15.1	-3.2	201.0*	111.0	143.0	33.0	94.0
COc1ccc(Br)cc1CN1CCN(Cc2c[nH]c3ccccc23)CC1	27.0*	4.5	12.2	117.0	94.0	138.0	19.0	107.0
O=C1NC[C@@H](CCCCN2CCN(CCC3CCCCC3)C(=O)C2=O)N(CCC2CCCCC2)C1=O	/	-11.3	-5.3	/	/	/	/	/
CCOc1ccccc1C(=O)Nc1cccc2ccccc12	12.0	-5.5	21.0	108.0	109.0	/	/	/
CCOC(=O)C1CCCN(C(=O)c2ccc(-c3ccccc3)cc2)CC1 (stereo not drawn)	/	-9.7	18.0	/	/	/	/	/
CCOc1ccc(C(=O)Nc2ccc3nc(N4CCN(CC)CC4)cc(C)c3c2)cc1	17.0	-6.0	12.6	148.0*	108.0	143.0	21.0	106.0
O=C(N/N=C\c1ccc(-c2ccc([N+](=O)[O-])cc2)o1)c1ccc2c(c1)OCO2	2.0	-58.7	5.0	108.0	142.0*	96.0	-1.0	99.0
Cc1ccc(S(=O)(=O)N(CCCO)CC(O)CON=C2c3ccccc3-c3ccccc32)cc1 (stereo not drawn)	0.0	23.7	8.2	109.0	136.0*	96.0	-4.0	98.0
Cc1ccc(C2=NN(S(C)(=O)=O)C(c3ccc4nccnc4c3)C2)cc1 (stereo not drawn)	6.0	-18.9	7.4	3.0*[inhibitor]	94.0	92.0	-11.0	89.0
Cc1oc(C)c(C(=O)O)c1C(=O)O	-15.0	-4.1	-3.5	55.0	45.0*[inhibitor]	103.0	4.0	103.0
COC(=O)C[C@H]1C[C@H]2c3cc(NC(=O)C4CCOCC4)ccc3O[C@H]2[C@@H](CO)O1	/	7.2	1.7	/	/	/	/	/
Cc1cc(Cl)ccc1NC(=S)N(CCCN1CCOCC1)Cc1cccs1	0.0	-6.5	5.8	106.0	128.0*	108.0	3.0	105.0
N#Cc1c(NCCN)nc(NCc2ccccc2)c2c1CCN(Cc1ccccc1)C2	36.0*	-23.2	30.4	169.0*	104.0	/	/	/
Cc1ccc2[nH]c(C)c(/C=N/Nc3nc4ccccc4s3)c2c1	5.0	-10.8	12.9	138.0*	96.0	117.0	-2.0	96.0
COc1cc2c(C(=O)NCCCOC(C)C)cn(CC(C)C)c(=O)c2cc1OC	-3.0	6.6	9.4	87.0	81.0*[inhibitor]	99.0	2.0	103.0

Bioassay records from PubChem BioAssay.
